The results in this text go back to PubChem BioAssay AID1053144 (Broad Institute, 2014).

Screen size: about 3,400 compounds; about 160 (4.7%) were called active.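 Rule for the calls: active = fitted curve reaches 30% activation at a concentration no higher than the top valid tested dose, luminescence rising; inconclusive = no clear call, values can overlap the other calls; inactive = signal moving opposite to the expected increase, plus the rest.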 Only a sample is shown. Entries with a potency or affinity are not part of this list.

The experiment in a line: TCF/LEF reporter activation in neural progenitors – cell-based, iPS-derived NPC, luciferase, Wnt3a, cherry-pick, dose response (AID 1053144).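 Note: Wnt3a stimulus is conditioned medium from Wnt3a-transfected mouse L cells at 5% in well.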 The settings on record: Wnt3a EC25, 24 h; series mostly up to 26 µM.
In the case of `CCOc1ccc(NC(=O)c2csc3c2CCCC3)cc1`, the activation result was “inactive”.

For the compound `Cc1ccc(NC(=O)c2csc3c2CCCC3)cc1`, the activation entry was “inactive”.

Consider `CCOc1ccc(NC(=O)c2ccc3c(c2)N(C)CCS3)cc1`, for which the activation entry was “inactive”.

As for `O=C(CSc1ccsc1[N+](=O)[O-])NCc1ccco1`, the activation result is “inactive”.

Turning to `COc1ccccc1Nc1ncnc2c1cnn2-c1cccc(C)c1`, the activation entry was “inactive”.

Consider `CC(C)Nc1ncnc2c1cnn2-c1ccccc1`, for which the activation entry is “inactive”.

As to `Cc1ccc(OCC(=O)Nc2ccccc2F)cc1C`, the activation entry is “inactive”.

Turning to `c1ccc(CNc2ncnc3c2oc2ccccc23)nc1`, the activation entry was “inactive”.

Regarding `c1ccc2c(c1)oc1c(NCC3CCCO3)ncnc12` (configuration not stated), the activation entry was “inactive”.

For the compound `CCOC(=O)N/N=C\c1ccccc1OC/C=C/c1ccccc1`, the activation result was “inactive”.

On to `O=C(/C=C/Nc1cccc(O)c1)c1ccccc1`, for which the activation entry is “inactive”.

With `COc1ccc(C(=O)Nc2ccccc2C(=O)NCc2ccco2)cc1OC`, the activation entry is “inactive”.

Turning to `O=C(Nc1cccc([N+](=O)[O-])c1)c1ccc2c(c1)OCCO2`, the activation result was “inactive”.

As for `CC(=O)Nc1cccc(NC(=O)c2ccc(C)c([N+](=O)[O-])c2)c1`, the activation result is “inactive”.

As for `COc1ccc(-c2ccc(NC(=O)c3ccc(Br)o3)cc2)nn1`, the activation entry was “inactive”.

For the compound `Cc1ccc(/C(=N/Nc2ncnc3ccccc23)C(=O)O)cc1`, the activation result was “inactive”.

For `Cc1cccc(Nc2ncnc3ccccc23)c1`, the activation result is “inactive”.

Consider `Cc1ccc(C(=O)Nc2cc3c(oc2=O)CCCC3=O)cc1`, for which the activation entry was “inactive”.

Regarding `Cn1nnc2cc(C(=O)Nc3ccc4ccccc4c3)ccc21`, the activation entry is “inactive”.

With `CCOc1ccc(-n2c(COc3ccc(C)cc3)nnc2SCC(N)=O)cc1`, the activation result is “inactive”.

On to `CCOc1ccc(C2C=C(c3ccccc3)Nc3nnnn32)cc1` (configuration not stated), for which the activation entry was “inactive”.

As to `COc1ccc(C(=Cc2ccccc2[N+](=O)[O-])C(=O)O)cc1`, the activation entry is “inactive”.

Consider `O=C(Nc1ccc(NC(=O)C2CC2)cn1)c1ccccc1Cl`, for which the activation result was “inactive”.

With `O=C(Nc1ccc(NC(=O)c2cccs2)cn1)c1ccccc1`, the activation result is “inactive”.

Regarding `COc1cc(NC(=O)c2cccs2)ccc1NC(=O)c1ccco1`, the activation entry is “inactive”.

As to `O=C(Nc1ccc(F)cc1)c1cc(-c2ccccc2)no1`, the activation result was “inactive”.

Take `O=C(NCC1CCCO1)c1cc(-c2ccc(Cl)cc2Cl)on1` (configuration not stated): the activation entry was “inactive”.

`Cc1cc([N+](=O)[O-])ccc1NC(=O)/C=C/c1cccs1`: the activation entry was “inactive”.

In the case of `COc1ccc2[nH]c3c(NCCCOC(C)C)ncnc3c2c1`, the activation result is “inactive”.

Take `CCN(C(=O)C=Cc1ccco1)c1ccccc1`: the activation entry was “inactive”.

Take `O=C(CNc1ccc2ccccc2c1)N/N=C/c1ccc(OC(=O)/C=C/c2ccco2)cc1`: the activation result was “inactive”.

In the case of `Cc1ccccc1Cn1nnc(-c2cccc(C(=O)O)c2)n1`, the activation result is “inactive”.

On to `COc1ccc(S(=O)(=O)n2ccc(-c3cnc(-c4ccccc4)s3)n2)cc1`, for which the activation entry was “inactive”.

For the compound `Cc1cccc(Nc2nc(-c3ccc(F)c(C)c3)cs2)n1`, the activation entry is “inactive”.

Turning to `CC1CCCCN1C(=O)c1cc(-c2ccc3c(c2)OCO3)on1` (configuration not stated), the activation result was “inactive”.

Turning to `Oc1oc(-c2ccc(Br)cc2)nc1/C=N/c1ccccn1`, the activation entry is “inactive”.

As to `Cc1cccc(N2CC(C(=O)NC3CCCCCC3)CC2=O)c1C` (configuration not stated), the activation entry is “inactive”.

On to `CCC(=O)Nc1nc2cc(OC)ccc2s1`, for which the activation result is “inactive”.

Consider `CCCC(=O)Nc1nc2ccc(OCC)cc2s1`, for which the activation result is “inactive”.

Regarding `COCC(=O)Nc1nc2ccc(C)cc2s1`, the activation entry was “inactive”.

As for `COc1ccc2sc(NC(C)=O)nc2c1`, the activation entry was “inactive”.

Turning to `Cc1ccc(-c2cn3c(=O)cc(C)[nH]c3n2)cc1`, the activation entry is “inactive”.

Take `CCN(CC)S(=O)(=O)c1ccc(NS(=O)(=O)c2cccc(C)c2)cc1`: the activation result was “inactive”.

As to `Cc1ccc(/C=N/Nc2ncnc3nc[nH]c23)cc1`, the activation entry is “inactive”.

For the compound `Cc1cccc(N2CCN(C(=O)CCCOc3ccccc3)CC2)c1C`, the activation entry is “inactive”.

Consider `CCN1C(=O)CCN(C2CCCC2)c2nc(Nc3ccc(C(=O)NC4CCN(C)CC4)cc3OC)ncc21`, for which the activation result is “inactive”.

As to `CC(=O)Nc1ccc(C(=O)COC(=O)C2CC2C)c(F)c1` (configuration not stated), the activation result was “inactive”.

Regarding `Fc1ccc(-c2ccc3c(n2)CCCN3Cc2ccccn2)cc1`, the activation result is “inactive”.

Turning to `O=C(NC(=O)c1ccccc1)Nc1ccccc1O`, the activation entry is “inactive”.

With `O=C(Nc1ccccc1N1CCN(c2ccccc2)CC1)c1ccccc1`, the activation result is “inactive”.

With `Oc1[nH]c2ccccc2c1C=Nc1ccc2c(c1)OCO2`, the activation entry was “inactive”.

With `COc1ccccc1C(=O)N(C)c1nnc(-c2ccccc2)s1`, the activation entry was “inactive”.

In the case of `CCOc1cccc(C(=O)Nc2ccc3c(c2)OCCO3)c1`, the activation entry was “inactive”.

Turning to `c1ccc2oc(-c3ccn[nH]3)cc2c1`, the activation entry was “inactive”.

For `CCNc1nc(-c2cc3ccccc3o2)cs1`, the activation result is “inactive”.

As for `Oc1ccc(Cl)cc1CNc1nccs1`, the activation entry was “inactive”.

For the compound `CN(C)c1ccc(/C=N/NC(=O)c2ccn(C)n2)cc1`, the activation entry was “inactive”.

On to `O=C(NCCc1cccs1)C1CC(c2ccccc2[N+](=O)[O-])=NO1` (configuration not stated), for which the activation result was “inactive”.

With `Clc1ccccc1CSc1nc2ccncc2[nH]1`, the activation entry is “inactive”.

For `CC(=O)Nc1ccc2nc(-c3ccccn3)[nH]c2c1`, the activation result is “inactive”.

With `c1ccc(-c2ccc(-c3ccccn3)s2)nc1`, the activation result is “inactive”.

Turning to `NC(=O)c1ccccc1OCc1nc2ccccc2s1`, the activation entry is “inactive”.

On to `Cc1ccc(NC(=O)c2cc3c(s2)CCCC3)cc1`, for which the activation entry is “inactive”.

Take `COc1ccc2cc(-c3ccccc3)ncc2c1`: the activation result was “inactive”.

Consider `COc1ccc(-c2cc(-c3ccc(OC)cc3)[nH]n2)cc1`, for which the activation result is “inactive”.

For the compound `O=C(Nc1ccc(Br)cc1)c1cc2ccccn2n1`, the activation result is “inactive”.

For the compound `Cc1ccc(C)c(NC(=O)c2cc3ccccn3n2)c1`, the activation result is “inactive”.

For `Clc1ccc(-n2nnc(-c3cccnc3)n2)cc1Cl`, the activation entry was “inactive”.

For `O=C(Nc1ccc(F)cc1F)c1csc(-c2cccs2)n1`, the activation entry is “inactive”.

Take `Cc1nc([N+](=O)[O-])cn1CC(O)c1ccc(Cl)cc1` (configuration not stated): the activation entry was “inactive”.

Take `Nc1c(C(=O)c2ccccc2)oc2ccc(Br)cc12`: the activation result is “inactive”.

On to `COc1ccc(C(=O)c2oc3ccc(OC)cc3c2N)cc1`, for which the activation entry was “inactive”.

`COc1ccc(C(=O)Nc2ccc3c(c2)nc2n3CCSC2)cc1`: the activation entry was “inactive”.

For `Cc1ccc2cc(C#N)c(SCC(=O)N3CCCC3)nc2c1`, the activation entry was “inactive”.

Consider `NC(=O)C(=O)N/N=C1\CCc2ccccc21`, for which the activation result is “inactive”.

`O=C(CC(=O)c1ccccc1)Nc1ccccc1`: the activation result is “inactive”.

On to `CC(=O)Nc1cccc(NC(=O)CCCC(=O)O)c1`, for which the activation result is “inactive”.

With `CC(C)c1ccc(Nc2nnc(SCC(=O)NCC3CCCO3)s2)cc1` (configuration not stated), the activation entry is “inactive”.

In the case of `CCCc1cc(C(=O)Nc2cccc(Cl)c2)no1`, the activation result is “inactive”.

In the case of `CCCc1cc(C(=O)Nc2cccnc2)no1`, the activation result was “inactive”.

Take `O=C(Nc1ccc(N2CCCCC2)cc1)c1cncc(Br)c1`: the activation result was “inactive”.

Regarding `Nc1c(-c2cccc(Cl)c2)cnc2c(-c3ccccc3)cnn12`, the activation result is “inactive”.
